42 sequences from PMC7819943, “Rice protein-binding microarrays: a tool to detect cis-acting elements near promoter regions in rice” can be followed below.

In all, about 35,000 sequences were measured (“fluorescence intensity (a.u.)”: median about 10,000, highest 2% from about 52,000 on). Shown is part of a subset that was picked to be rich in the highest values.

In the assay the target is T1, OsWOX13 (Oryza sativa, UniProt Q5QMM3 1-267).
T1 sequence: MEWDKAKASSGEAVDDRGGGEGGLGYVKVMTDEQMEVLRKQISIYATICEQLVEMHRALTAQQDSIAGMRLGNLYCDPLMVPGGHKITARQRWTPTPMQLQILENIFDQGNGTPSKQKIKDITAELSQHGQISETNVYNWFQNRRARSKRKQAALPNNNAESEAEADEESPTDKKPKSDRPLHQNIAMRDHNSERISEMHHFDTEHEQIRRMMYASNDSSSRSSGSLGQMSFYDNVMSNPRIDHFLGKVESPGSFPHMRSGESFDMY
Put plainly: protein-binding microarray (RPBM); PBS, 2% BSA, 51.3 ng/ul salmon testes DNA, 50 uM zinc acetate, 200 nM TF, 25 C, 1 h; high values mean tight binding. As to conditions: protein: recombinant; tags: N-terminal polyhistidine and DsRed monomer fusion (pET32a); label: CyDye5-dUTP incorporated in the synthesized complementary strand; 3' TTTTT single-stranded linker to array surface; dsDNA, one strand shown. In outline:
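Binding signal here means per-feature fluorescence intensity in arbitrary units. The values were read on an Axon 4000B scanner after a custom Agilent array, double-stranded by primer extension with Cy5-dUTP, was incubated with 200 nM protein at 25 °C for 1 h in PBS with 2% BSA, salmon testes DNA and 50 µM zinc acetate, then washed. The proteins were transcription factors with an N-terminal polyhistidine tag and DsRed, expressed in E. coli BL21-CodonPlus and purified on Ni–NTA.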
As for “CTTGTATGTTTGTGGATTGATATATTATATATTGATATATCGGAGTCACCTAGTGCAG”, the binding signal was 6720 fluorescence intensity (a.u.).

Take “CAGTATATAAATAATTTGAATTAGATGAGATATATCCTAGCGGAGTCACCTAGTGCAG”: the binding signal was 8160 fluorescence intensity (a.u.).

As for “AATTTAATCTTTAATTAATTTATTTCTCGCCTCTCTTAACCGGAGTCACCTAGTGCAG”, the binding signal is 4610 fluorescence intensity (a.u.). In the case of “CTGAAATTGAAGTTAAATGCTACTAGTAATAATTGTACTACGGAGTCACCTAGTGCAG”, the binding signal is 30100 fluorescence intensity (a.u.). For the sequence “TTGATTGATGGGTAGTAAGGAAACCTTTTGAATGAGTGGTCGGAGTCACCTAGTGCAG”, the binding signal is 64700 fluorescence intensity (a.u.). Regarding “ACTGATTGCTGTTGGTCATTCCCGGGCCAGTCCCCACTCCCGGAGTCACCTAGTGCAG”, the binding signal is 52400 fluorescence intensity (a.u.). For the sequence “TCACATTGATATTAATTAATCTAGATAAATATATATATGTCGGAGTCACCTAGTGCAG”, the binding signal was 17200 fluorescence intensity (a.u.). With “GTAGCAAATTTACAAATTTGCAGGGCTAGCTGTTGCGGTGCGGAGTCACCTAGTGCAG” the figure was 11100 fluorescence intensity (a.u.); with “CAGTTTAATTGCTCCTCGGATGGATCTGGTATAGTTCTGCCGGAGTCACCTAGTGCAG”, 20700 fluorescence intensity (a.u.).

In the case of “TCGATTGACTGGACGAGGAATAGTAACCCTGCACATTGTGCGGAGTCACCTAGTGCAG”, the binding signal was 44100 fluorescence intensity (a.u.).

Turning to “CACATGTGATTGGGCCTCGAGCCTCAGCGTGCGTGCGCCCCGGAGTCACCTAGTGCAG”, the binding signal was 20400 fluorescence intensity (a.u.). With “TGCTAGAATGATTTACGTTATGAAACTGAGGGAGTACATCCGGAGTCACCTAGTGCAG” the figure was 5380 fluorescence intensity (a.u.). The same measure for “GCTCTAATAATTGAATAATTTGATTTGTTTTATTTAAATCCGGAGTCACCTAGTGCAG”: 30100 fluorescence intensity (a.u.); for “AGTTAATTAATTAGTCCATCCAAGGAAGGAGTATATGATTCGGAGTCACCTAGTGCAG”: 55800 fluorescence intensity (a.u.); for “TGGAATGATGTTGGGATTGATGGATGGATGTATGTTTTGTCGGAGTCACCTAGTGCAG”: 15300 fluorescence intensity (a.u.). With “ACATATGTGATTAGTATCAGTTCATCAGTAGTCTTCCAATCGGAGTCACCTAGTGCAG” the figure was 18500 fluorescence intensity (a.u.); with “CATTTGCTAATGACGGATTAATTAGGGTTTATAAATTCGTCGGAGTCACCTAGTGCAG”, 24400 fluorescence intensity (a.u.); with “ATGATTGATTGTAAATTAGGTTGAATAATTGATATATACTCGGAGTCACCTAGTGCAG”, 54800 fluorescence intensity (a.u.). Take “TCAAATATGACTAAATTAGTAGTTAAGTAGTATGGGAGAACGGAGTCACCTAGTGCAG”: the binding signal was 13400 fluorescence intensity (a.u.). For the sequence “CATTGGAATTGATGATCACATTATACATGGATTTGACCCACGGAGTCACCTAGTGCAG”, the binding signal was 30600 fluorescence intensity (a.u.). With “CACTTAACTGAACACTTACTTCTCGGTGACAAGTGAAATGCGGAGTCACCTAGTGCAG” the figure was 10800 fluorescence intensity (a.u.); with “ATTAACTATAAATGATTTGGAGTCAATAGTTGGCTATAATCGGAGTCACCTAGTGCAG”, 16100 fluorescence intensity (a.u.). With “AAATCCCACTCCAATCACCACCACCTCTTCTCCAATTCCACGGAGTCACCTAGTGCAG” the figure was 3840 fluorescence intensity (a.u.); with “TCAAATAATTTCGGTCAGAAATTTCCGAAATTTTGGTAATCGGAGTCACCTAGTGCAG”, 7080 fluorescence intensity (a.u.); with “ACATCTAATTTGAAATGGATGTAGTATATTCTAATTGCATCGGAGTCACCTAGTGCAG”, 17000 fluorescence intensity (a.u.).

On to “AAGATAAAATGTATGATTGTATGCCTAATTTGAATAGTGGCGGAGTCACCTAGTGCAG”, for which the binding signal is 15900 fluorescence intensity (a.u.). For “GTGATAATTGCAAAATTAGGAATTATGCAAGGGGTGTAGACGGAGTCACCTAGTGCAG”, the binding signal was 49400 fluorescence intensity (a.u.).

With “TGATGAGATTGATCCGATGATCTCCTCTTTAAATTTCTCGCGGAGTCACCTAGTGCAG”, the binding signal is 19100 fluorescence intensity (a.u.). With “AATACACATTGACAGATGAGTTAACGCCCGTGACAGGCTGCGGAGTCACCTAGTGCAG” the figure was 20500 fluorescence intensity (a.u.); with “TAGTCGTGTCAATTTGGAAAATTGGAAAGCCGTGGGGAGACGGAGTCACCTAGTGCAG”, 11400 fluorescence intensity (a.u.). As to “CAAAACTAAAATGTTATCATATAATTATATATTTAAGACCCGGAGTCACCTAGTGCAG”, the binding signal was 8760 fluorescence intensity (a.u.). Regarding “TTTTAGTAAATTAATAAATATTTATTTTGTTATTTAATACCGGAGTCACCTAGTGCAG”, the binding signal is 13200 fluorescence intensity (a.u.). Take “TTAGTGCTTAAATGATTAATCTATGGTCTAAATTATCTTTCGGAGTCACCTAGTGCAG”: the binding signal was 7610 fluorescence intensity (a.u.). The same measure for “CCAGATTGAGCTGTTGCGCACCACCATCCTGACCAGCTGCCGGAGTCACCTAGTGCAG”: 17400 fluorescence intensity (a.u.); for “GGCGCACTGATTGTTCATGATTGATGCAGTGATCCGGGCACGGAGTCACCTAGTGCAG”: 59600 fluorescence intensity (a.u.); for “AATTTAATTAATGACAAATATAATTAGCTCTCTATCCAGGCGGAGTCACCTAGTGCAG”: 55500 fluorescence intensity (a.u.).

For “GCTTAATTAGCCGCTTCAGTTGCACAGTAACTGAGGAACCCGGAGTCACCTAGTGCAG”, the binding signal was 32700 fluorescence intensity (a.u.). The same measure for “CGTAAATTTTCAATAAAATTTTAGTGAAATCAGGAATATGCGGAGTCACCTAGTGCAG”: 17500 fluorescence intensity (a.u.); for “CAATGATTGGACTAAAGAAAATGCTAATATTAATGGTATGCGGAGTCACCTAGTGCAG”: 52300 fluorescence intensity (a.u.); for “TTTATTGATTGAGAGGAACTATCTACCTCTGTAATGACATCGGAGTCACCTAGTGCAG”: 46600 fluorescence intensity (a.u.). For the sequence “GGATTAATAGATAGTCTGACTTTTCTGATAACTATTTAAGCGGAGTCACCTAGTGCAG”, the binding signal was 28400 fluorescence intensity (a.u.). With “ATTGATTTAATGAAAATAATTTAATATTATAAATATTACTCGGAGTCACCTAGTGCAG” the figure was 35700 fluorescence intensity (a.u.).
